Where a name gives a salt, the structure may show the parent alone. ± gives the uncertainty stated by the source.
Each molecule was assayed on Caenorhabditis elegans N2 (assay: food intake (mean delta OD600 / animal over 72 h) with 50 uM loxapine co-treatment (OD600 units per animal); higher = more food eaten (less suppression of loxapine-induced hyperphagia)). Conditions: first compound 33 µM, loxapine concentration 50 µM.
Protocol: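 C. elegans N2 adults (FUDR-sterilised, day 1) in 96-well plates fed gamma-irradiated bacteria. Each library drug (MedChemExpress FDA-approved library) at 33 uM was combined with loxapine at 50 uM. Food intake was measured as bacterial clearance: the change in OD600 from day 1 to 72 h, normalised per animal (mean over 14-21 wells of about 10-12 worms). Drugs flagged for bacterial lysis or sickness were excluded by the authors.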

| Compound | food intake |
| --- | --- |
| Nc1nc(/C(=C/CC(=O)O)C(=O)N[C@@H]2C(=O)N3C(C(=O)O)=CCS[C@H]23)cs1 [ceftibuten (dihydrate)] + CN1CCN(C2=Nc3ccccc3Oc3ccc(Cl)cc32)CC1 [loxapine] | 0.0192 ± 0.0055 |
| CCc1nc(N)nc(N)c1-c1ccc(Cl)cc1 [pyrimethamine] + CN1CCN(C2=Nc3ccccc3Oc3ccc(Cl)cc32)CC1 [loxapine] | 0.0221 ± 0.003 |
| CC(C(=O)O)c1ccc2c(c1)CC(=O)c1ccccc1S2 (stereo not given) [zaltoprofen] + CN1CCN(C2=Nc3ccccc3Oc3ccc(Cl)cc32)CC1 [loxapine] | 0.0216 ± 0.0032 |
| O=C1CC2(CCCC2)CC(=O)N1CCCCN1CCN(c2ncccn2)CC1 [buspirone (hydrochloride)] + CN1CCN(C2=Nc3ccccc3Oc3ccc(Cl)cc32)CC1 [loxapine] | 0.0245 ± 0.0044 |
| Cc1cn([C@@H]2C[C@@H](O)[C@H](CO)O2)c(=O)[nH]c1=O [telbivudine] + CN1CCN(C2=Nc3ccccc3Oc3ccc(Cl)cc32)CC1 [loxapine] | 0.0219 ± 0.0023 |
| CN1CC(=O)N2[C@H](c3ccc4c(c3)OCO4)c3[nH]c4ccccc4c3C[C@@H]2C1=O [tadalafil] + CN1CCN(C2=Nc3ccccc3Oc3ccc(Cl)cc32)CC1 [loxapine] | 0.0236 ± 0.0034 |
| CC[C@@H](CO)NCCN[C@@H](CC)CO [ethambutol (dihydrochloride)] + CN1CCN(C2=Nc3ccccc3Oc3ccc(Cl)cc32)CC1 [loxapine] | 0.024 ± 0.0019 |
| CC[C@@H]([C@H](C)O)n1ncn(-c2ccc(N3CCN(c4ccc(OC[C@@H]5CO[C@@](Cn6cncn6)(c6ccc(F)cc6F)C5)cc4)CC3)cc2)c1=O [Posaconazole] + CN1CCN(C2=Nc3ccccc3Oc3ccc(Cl)cc32)CC1 [loxapine] | 0.023 ± 0.0056 |
| CC(C)(C)C(=O)OCOP(=O)(COCCn1cnc2c(N)ncnc21)OCOC(=O)C(C)(C)C [Adefovir dipivoxil] + CN1CCN(C2=Nc3ccccc3Oc3ccc(Cl)cc32)CC1 [loxapine] | 0.0231 ± 0.0029 |
| O=C(c1ccccc1)c1ccc2n1CCC2C(=O)O (stereo not given) [ketorolac (romethamine salt)] + CN1CCN(C2=Nc3ccccc3Oc3ccc(Cl)cc32)CC1 [loxapine] | 0.0225 ± 0.0034 |
| NC(=O)c1cnccn1 [pyrazinamide] + CN1CCN(C2=Nc3ccccc3Oc3ccc(Cl)cc32)CC1 [loxapine] | 0.0222 ± 0.0034 |
| CCOC(=O)C(C)(C)Oc1ccc(Cl)cc1 [clofibrate] + CN1CCN(C2=Nc3ccccc3Oc3ccc(Cl)cc32)CC1 [loxapine] | 0.0218 ± 0.0033 |
| CC(C)(C)C(=O)C(Oc1ccc(Cl)cc1)n1ccnc1 (stereo not given) [climbazole] + CN1CCN(C2=Nc3ccccc3Oc3ccc(Cl)cc32)CC1 [loxapine] | 0.0235 ± 0.012 |
| Cc1ncc([N+](=O)[O-])n1CC(C)O (stereo not given) [secnidazole] + CN1CCN(C2=Nc3ccccc3Oc3ccc(Cl)cc32)CC1 [loxapine] | 0.0205 ± 0.0035 |
| CC(=O)OCC(=O)[C@@]1(O)CC[C@H]2[C@@H]3CCC4=CC(=O)CC[C@]4(C)[C@H]3C(=O)C[C@@]21C [cortisone (acetate)] + CN1CCN(C2=Nc3ccccc3Oc3ccc(Cl)cc32)CC1 [loxapine] | 0.0231 ± 0.0059 |
| Nc1nc2c(ncn2COC(CO)CO)c(=O)[nH]1 [ganciclovir] + CN1CCN(C2=Nc3ccccc3Oc3ccc(Cl)cc32)CC1 [loxapine] | 0.0236 ± 0.0019 |
| CCCCNc1ccc(C(=O)OCCN(C)C)cc1 [tetracaine (hydrochloride)] + CN1CCN(C2=Nc3ccccc3Oc3ccc(Cl)cc32)CC1 [loxapine] | 0.0236 ± 0.0037 |
| Nc1nccs1 [aminothiazole] + CN1CCN(C2=Nc3ccccc3Oc3ccc(Cl)cc32)CC1 [loxapine] | 0.0243 ± 0.0035 |
| CC(=O)N1CCN(c2ccc(OCC3COC(Cn4ccnc4)(c4ccc(Cl)cc4Cl)O3)cc2)CC1 (stereo not given) [ketoconazole] + CN1CCN(C2=Nc3ccccc3Oc3ccc(Cl)cc32)CC1 [loxapine] | 0.0239 ± 0.0034 |
| O=C1NC(=O)C(c2ccccc2)(c2ccccc2)N1 [phenytoin] + CN1CCN(C2=Nc3ccccc3Oc3ccc(Cl)cc32)CC1 [loxapine] | 0.0218 ± 0.0037 |

| Compound | food intake |
| --- | --- |
| Cc1cccc(C)c1OCC(=O)N[C@@H](Cc1ccccc1)[C@@H](O)C[C@H](Cc1ccccc1)NC(=O)[C@H](C(C)C)N1CCCNC1=O [lopinavir] + CN1CCN(C2=Nc3ccccc3Oc3ccc(Cl)cc32)CC1 [loxapine] | 0.0209 ± 0.0084 |
| CC[C@H]1OC(=O)C[C@@H](O)[C@H](C)[C@@H](O[C@@H]2O[C@H](C)[C@@H](O[C@H]3C[C@@](C)(O)[C@@H](O)[C@H](C)O3)[C@H](N(C)C)[C@H]2O)[C@@H](CC=O)C[C@@H](C)C(=O)/C=C/C(C)=C/[C@@H]1CO[C@@H]1O[C@H](C)[C@@H](O)[C@@H](OC)[C@H]1OC [Tylosin (tartrate)] + CN1CCN(C2=Nc3ccccc3Oc3ccc(Cl)cc32)CC1 [loxapine] | 0.021 ± 0.0039 |
| CC(=O)O[C@H]1CC[C@H]2[C@@H]3CCc4cc(O)ccc4[C@H]3CC[C@]12C [b-estradiol 17-acetate] + CN1CCN(C2=Nc3ccccc3Oc3ccc(Cl)cc32)CC1 [loxapine] | 0.0213 ± 0.0046 |
| O=c1[nH]c(=O)n([C@H]2C[C@H](O)[C@@H](CO)O2)cc1I [idoxuridine] + CN1CCN(C2=Nc3ccccc3Oc3ccc(Cl)cc32)CC1 [loxapine] | 0.0176 ± 0.0026 |
| S=C=Nc1ccc(N=C=S)cc1 [p-Phenylene diisothiocyanate] + CN1CCN(C2=Nc3ccccc3Oc3ccc(Cl)cc32)CC1 [loxapine] | 0.0229 ± 0.0028 |
| O=C(O)CCNC(=O)c1ccccc1 [betamipron] + CN1CCN(C2=Nc3ccccc3Oc3ccc(Cl)cc32)CC1 [loxapine] | 0.0228 ± 0.0023 |
| OCCN1C[C@H](O)[C@@H](O)[C@H](O)[C@H]1CO [miglitol] + CN1CCN(C2=Nc3ccccc3Oc3ccc(Cl)cc32)CC1 [loxapine] | 0.0214 ± 0.005 |
| CC1(C)[C@H](C(=O)O)N2C(=O)C[C@H]2S1(=O)=O [sulbactam] + CN1CCN(C2=Nc3ccccc3Oc3ccc(Cl)cc32)CC1 [loxapine] | 0.0225 ± 0.0027 |
| Nc1ccc(O)c(C(=O)O)c1 [5-Aminosalicylic acid] + CN1CCN(C2=Nc3ccccc3Oc3ccc(Cl)cc32)CC1 [loxapine] | 0.0212 ± 0.0048 |
| CCOC(=O)[C@H](CCc1ccccc1)N[C@@H](C)C(=O)N1Cc2ccccc2C[C@H]1C(=O)O [quinapril (hydrochloride)] + CN1CCN(C2=Nc3ccccc3Oc3ccc(Cl)cc32)CC1 [loxapine] | 0.0212 ± 0.003 |
| O=C(c1cc(Cc2n[nH]c(=O)c3ccccc23)ccc1F)N1CCN(C(=O)C2CC2)CC1 [olaparib] + CN1CCN(C2=Nc3ccccc3Oc3ccc(Cl)cc32)CC1 [loxapine] | 0.0205 ± 0.005 |
| CC(=O)NCCCS(=O)(=O)O [Acamprosate (calcium)] + CN1CCN(C2=Nc3ccccc3Oc3ccc(Cl)cc32)CC1 [loxapine] | 0.023 ± 0.0036 |
| O=C(O)C1=C(CSc2nnnn2CS(=O)(=O)O)CS[C@@H]2[C@H](NC(=O)[C@H](O)c3ccccc3)C(=O)N12 [cefonicid (sodium)] + CN1CCN(C2=Nc3ccccc3Oc3ccc(Cl)cc32)CC1 [loxapine] | 0.0217 ± 0.018 |
| NC(=O)c1ncn([C@@H]2O[C@H](CO)[C@@H](O)[C@H]2O)n1 [ribavirin] + CN1CCN(C2=Nc3ccccc3Oc3ccc(Cl)cc32)CC1 [loxapine] | 0.0212 ± 0.0037 |
| Nc1ccc(S(=O)(=O)c2ccc(N)cc2)cc1 [dapsone] + CN1CCN(C2=Nc3ccccc3Oc3ccc(Cl)cc32)CC1 [loxapine] | 0.0216 ± 0.006 |
| Cc1[nH]c(=O)c(C#N)cc1-c1ccncc1 [milrinone] + CN1CCN(C2=Nc3ccccc3Oc3ccc(Cl)cc32)CC1 [loxapine] | 0.0238 ± 0.0035 |
| CC(=O)C1C(=O)C=C(C)OC1=O (stereo not given) [dehydroacetic acid] + CN1CCN(C2=Nc3ccccc3Oc3ccc(Cl)cc32)CC1 [loxapine] | 0.0214 ± 0.0043 |
| COc1cc(O)c(C(=O)c2ccccc2)cc1S(=O)(=O)O [sulisobenzone] + CN1CCN(C2=Nc3ccccc3Oc3ccc(Cl)cc32)CC1 [loxapine] | 0.0234 ± 0.0024 |
| O=C(C1CCCCC1)N1CC(=O)N2CCc3ccccc3C2C1 (stereo not given) [praziquantel] + CN1CCN(C2=Nc3ccccc3Oc3ccc(Cl)cc32)CC1 [loxapine] | 0.0224 ± 0.0023 |
| CO/N=C(\C(=O)N[C@@H]1C(=O)N2C(C(=O)O)=C(CSc3nc(=O)c(O)nn3C)CS[C@H]12)c1csc(N)n1 [ceftriaxone (sodium salt)] + CN1CCN(C2=Nc3ccccc3Oc3ccc(Cl)cc32)CC1 [loxapine] | 0.0251 ± 0.0082 |

Reference: the supplement of paper PMC6288085
